{
  "source": "the supplement of paper PMC10498489",
  "note": "The campaign covered roughly 2,300 compounds. About 330 (14%) showed activity.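 The calls were made as follows: active = median modified Z-score above 1.96; inactive = 1.96 or below.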 Only a sample is shown.",
  "data": [
    {"tested_on": "HepG2 Srxn1-GFP reporter cells (+30 nM CDDO-Me)", "test": "Srxn1-GFP intensity median modified Z-score relative to plate median; higher = stronger NRF2 / oxidative stress reporter activation, active = hit call of the paper", "settings": "10 µM; exposure time: 24h", "summary_of_the_method": "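The modified Z-score of GFP intensity was computed per plate, and the median over replicates is reported. HepG2 Srxn1-GFP BAC reporter cells in three replicate plates were treated for 24 h with compound at 10 μM plus an NRF2 activator at 30 nM (≤0.1% DMSO). Per-cell cytoplasmic GFP came from confocal images, excluding those with under 100 cells, and scaling used 1.4826 × median absolute deviation.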", "values": [
      {"smiles": "CCN(CC)CCNC(=O)COc1ccc(OC)cc1", "note": "[euspeclibcmpd2435]", "Srxn1-GFP intensity median modified Z-score": "-0.25 (inactive)"},
      {"smiles": "CN(N=O)C(=O)N[C@@H]1[C@@H](O)[C@H](O)[C@@H](CO)O[C@@H]1O", "note": "[euspeclibcmpd271]", "Srxn1-GFP intensity median modified Z-score": "0.0066 (inactive)"},
      {"smiles": "Cc1cn[nH]c1", "note": "[euspeclibcmpd2215]", "Srxn1-GFP intensity median modified Z-score": "-0.461 (inactive)"},
      {"smiles": "C=C(C)[C@@H]1CC[C@]2(C(=O)O)CC[C@]3(C)[C@H](CCC4[C@@]5(C)CC[C@H](O)C(C)(C)C5CC[C@]43C)[C@@H]12", "note": "(some centres undefined) [euspeclibcmpd1473]", "Srxn1-GFP intensity median modified Z-score": "-0.366 (inactive)"},
      {"smiles": "Nc1ccc(S(=O)(=O)N=c2[nH]ccs2)cc1", "note": "[euspeclibcmpd281]", "Srxn1-GFP intensity median modified Z-score": "-0.259 (inactive)"},
      {"smiles": "COC(=O)CC1C(C)(C)C(OC(C)=O)C2C(OC(C)=O)C34OC2(O)C1(C)C3CCC1(C)C4=CC(=O)OC1c1ccoc1", "note": "(centres undefined) [euspeclibcmpd1938]", "Srxn1-GFP intensity median modified Z-score": "-0.377 (inactive)"},
      {"smiles": "CCN(CC)CCOC(=O)C(Cc1cccc2ccccc12)CC1CCCO1", "note": "(centres undefined) [euspeclibcmpd577]", "Srxn1-GFP intensity median modified Z-score": "3.61 (active)"},
      {"smiles": "CCC[C@@H]1CC(C(=O)N[C@@H]([C@@H]2O[C@H](SC)[C@H](O)[C@@H](O)[C@H]2O)[C@H](C)Cl)N(C)C1", "note": "(some centres undefined) [euspeclibcmpd68]", "Srxn1-GFP intensity median modified Z-score": "-0.322 (inactive)"},
      {"smiles": "Cc1nc2sccn2c(=O)c1CCN1CCC(=C(c2ccc(F)cc2)c2ccc(F)cc2)CC1", "note": "[euspeclibcmpd532]", "Srxn1-GFP intensity median modified Z-score": "7.86 (active)"},
      {"smiles": "C=C[C@](C)(O)CCC=C(C)C", "note": "[euspeclibcmpd1465]", "Srxn1-GFP intensity median modified Z-score": "-0.00229 (inactive)"},
      {"smiles": "CC(C)C(C)/C=C/C(C)C1CCC2C3=CC=C4CC(O)CCC4(C)C3CCC21C", "note": "(centres undefined) [euspeclibcmpd1597]", "Srxn1-GFP intensity median modified Z-score": "5.02 (active)"},
      {"smiles": "Cc1cc(C)c2c(=O)c3c(oc2c1)C(=O)N(Cc1ccc(F)cc1)C3c1cccc(O)c1", "note": "(centres undefined)", "Srxn1-GFP intensity median modified Z-score": "1.43 (inactive)"},
      {"smiles": "Oc1cc2cc(CCN3CCN(c4nsc5ccccc45)CC3)c(Cl)cc2[nH]1", "note": "[euspeclibcmpd1992]", "Srxn1-GFP intensity median modified Z-score": "-0.197 (inactive)"},
      {"smiles": "CCC(=O)OCC(=O)C1(OC(=O)CC)C(C)CC2C3CC=C4CC(=O)C=CC4(C)C3(Cl)C(O)CC21C", "note": "(centres undefined) [euspeclibcmpd31]", "Srxn1-GFP intensity median modified Z-score": "-0.85 (inactive)"},
      {"smiles": "O=C(/C=C/C(=O)Oc1ccccc1C(=O)O)Oc1ccccc1C(=O)O", "note": "[euspeclibcmpd1772]", "Srxn1-GFP intensity median modified Z-score": "-0.354 (inactive)"},
      {"smiles": "CCCCCCCCCCC[C@@H](C[C@H]1OC(=O)C1CCCCCC)OC(=O)C(CC(C)C)NC=O", "note": "(some centres undefined) [euspeclibcmpd681]", "Srxn1-GFP intensity median modified Z-score": "-0.557 (inactive)"},
      {"smiles": "COc1cc2c(cc1OC)-c1cc3ccc(OC)c(OC)c3c[n+]1CC2", "note": "[euspeclibcmpd2350]", "Srxn1-GFP intensity median modified Z-score": "0.574 (inactive)"},
      {"smiles": "Cn1c(=O)c2nc(Br)[nH]c2n(C)c1=O", "note": "[euspeclibcmpd2124]", "Srxn1-GFP intensity median modified Z-score": "-0.455 (inactive)"},
      {"smiles": "CC(NC(CCc1ccccc1)C(=O)O)C(=O)N1Cc2ccccc2CC1C(=O)O", "note": "(centres undefined) [euspeclibcmpd841]", "Srxn1-GFP intensity median modified Z-score": "-0.626 (inactive)"},
      {"smiles": "CC(CCC(=O)O)[C@H]1CCC2C3C(=O)C[C@@H]4CC(=O)CC[C@]4(C)C3CC(=O)[C@@]21C", "note": "(some centres undefined) [euspeclibcmpd357]", "Srxn1-GFP intensity median modified Z-score": "0.217 (inactive)"},
      {"smiles": "O=C(O)/C=C/C(=O)O", "note": "[euspeclibcmpd2444]", "Srxn1-GFP intensity median modified Z-score": "-0.338 (inactive)"},
      {"smiles": "CC(C)C1CCC(C(=O)NC(Cc2ccccc2)C(=O)O)CC1", "note": "(stereo not drawn) [euspeclibcmpd675]", "Srxn1-GFP intensity median modified Z-score": "-0.338 (inactive)"},
      {"smiles": "CC(=O)OCC(CCn1cnc2c[nH]c(=N)nc21)COC(C)=O", "note": "[euspeclibcmpd712]", "Srxn1-GFP intensity median modified Z-score": "0.533 (inactive)"},
      {"smiles": "CC1C/C=C/C=C/C=C/C=C/C(O[C@@H]2O[C@H](C)[C@@H](O)[C@H](N)[C@@H]2O)CC2OC(O)(CC(O)CC3OC3/C=C/C(=O)O1)CC(O)C2C(=O)O", "note": "(some centres undefined) [euspeclibcmpd858]", "Srxn1-GFP intensity median modified Z-score": "-0.525 (inactive)"},
      {"smiles": "COC(=O)CC1C(C)(C)C(O)C2CC3=C4CC(O)OC(c5ccoc5)C4(C)CCC3C1(C)C2=O", "note": "(centres undefined) [euspeclibcmpd1860]", "Srxn1-GFP intensity median modified Z-score": "0.479 (inactive)"},
      {"smiles": "CCOC(=O)N=c1[nH]c2ccccc2[nH]1", "note": "[euspeclibcmpd787]", "Srxn1-GFP intensity median modified Z-score": "-0.0391 (inactive)"},
      {"smiles": "COc1ccc(-c2cc(=O)c3c(OC)c(OC)c(OC)c(OC)c3o2)cc1", "note": "[euspeclibcmpd1464]", "Srxn1-GFP intensity median modified Z-score": "6.78 (active)"},
      {"smiles": "Cc1csc(/C(C#N)=C\\C=C\\c2ccccc2[N+](=O)[O-])n1", "Srxn1-GFP intensity median modified Z-score": "35.4 (active)"},
      {"smiles": "COC(=O)CCC(C)[C@H]1CCC2C3C(C[C@H](O)[C@@]21C)[C@@]1(C)CC[C@@H](O)C[C@H]1C[C@H]3O", "note": "(stereo partly drawn) [euspeclibcmpd1539]", "Srxn1-GFP intensity median modified Z-score": "-0.423 (inactive)"},
      {"smiles": "CCC(C)CCCCC(=O)NC(CCN)C(=O)NC(C(=O)NC(CCN)C(=O)NC1CCNC(=O)C(C(C)O)NC(=O)C(CCN)NC(=O)C(CCN)NC(=O)C(CC(C)C)NC(=O)C(Cc2ccccc2)NC(=O)C(CCN)NC1=O)C(C)O", "note": "(stereo not drawn) [euspeclibcmpd239]", "Srxn1-GFP intensity median modified Z-score": "0.328 (inactive)"},
      {"smiles": "COCCOC(=O)C1=C(C)N=C(C)C(C(=O)OC(C)C)C1c1cccc([N+](=O)[O-])c1", "note": "(centres undefined) [euspeclibcmpd585]", "Srxn1-GFP intensity median modified Z-score": "0.492 (inactive)"},
      {"smiles": "Cc1cn[nH]c1", "note": "[euspeclibcmpd2196]", "Srxn1-GFP intensity median modified Z-score": "1.06 (inactive)"},
      {"smiles": "CC(C)(C)NC(=O)C1CCC2C3CCC4NC(=O)C=C[C@]4(C)C3CC[C@]12C", "note": "(some centres undefined) [euspeclibcmpd849]", "Srxn1-GFP intensity median modified Z-score": "-0.292 (inactive)"},
      {"smiles": "COc1ccc([C@H]2Oc3cc(OC)cc(OC)c3C[C@H]2O)cc1", "note": "[euspeclibcmpd1383]", "Srxn1-GFP intensity median modified Z-score": "0 (inactive)"},
      {"smiles": "CC(C)(C)NCC(O)COc1cccc2c1CCCC2=O", "note": "(centres undefined) [euspeclibcmpd764]", "Srxn1-GFP intensity median modified Z-score": "-0.976 (inactive)"},
      {"smiles": "CC(C)(C)O[C@H]1C[C@@H](O)C1", "Srxn1-GFP intensity median modified Z-score": "1.93 (inactive)"},
      {"smiles": "N=c1[nH]c(=O)[nH]cc1F", "note": "[euspeclibcmpd698]", "Srxn1-GFP intensity median modified Z-score": "1.2 (inactive)"},
      {"smiles": "COc1ccc2c(c1OC)OC[C@@H](c1ccc(OC)c(OC)c1OC)C2", "note": "[euspeclibcmpd1365]", "Srxn1-GFP intensity median modified Z-score": "0.0257 (inactive)"},
      {"smiles": "CC(C)(C)NCC(O)COc1cccc2c1C[C@H](O)[C@H](O)C2", "note": "(some centres undefined) [euspeclibcmpd814]", "Srxn1-GFP intensity median modified Z-score": "0.0394 (inactive)"}
    ]}
  ]
}
